According to PubChem BioAssay (NCATS):
Records with an inconclusive call do not appear. Where a call stands in place of a potency, no number is given. Values without a mark were called inactive. Active and inactive are the calls of the source. The call rests on the fitted dose curve. Numbered stars: 1 amine (or outer) side, 2 acyl side, 3 side chain; on linkers, the order of the positions; unused ones are H or OH. Bridge positions count the residues as written; N and C are the ends. Square brackets hold non-standard residues; d marks the D form. Peptide text beside a SMILES is read from it. * marks the point of attachment. ξ: configuration not given here. pTerphenylCO(4''-OnC5H11) = CCCCCOc1ccc(-c2ccc(-c3ccc(C(=O)*)cc3)cc2)cc1; ξOrn(4,5-diOH) = O=C(C(CC(O)C(O)N[*:3])N[*:1])[*:2]; ξhTyr(βξ-OH,γξ-OH) = NC(C(=O)O)C(O)C(O)c1ccc(O)cc1; ξPro(3ξ-OH,4ξ-Me) = CC1CNC(C(=O)O)C1O; Hyp = O=C(O)[CH]1C[CH](O)CN1
Potency means the concentration at half of the fitted maximal effect.

Test: Primary qHTS for inhibitors of MERS-S pseudo-typed particle cell entry (AID 1479149); further: nearly all actives have a fitted effect of over 60% in size
Details: MERS-S pseudotyped particle entry, luciferase; series mostly up to 57.1 µM
With `CNC(C)C(O)c1ccccc1` (configuration not stated) the Potency was “inactive”. For `COc1cc(CNC(=O)CCCC/C=C/C(C)C)ccc1O`, the Potency was “inactive”. With `Nc1nc(NC2CC2)c2ncn([C@H]3C=C[C@@H](CO)C3)c2n1` the Potency was “inactive”. In the case of `CN(C)C/C=C/C(=O)Nc1cc2c(Nc3ccc(F)c(Cl)c3)ncnc2cc1OC1CCOC1` (configuration not stated), the Potency is reported as 14.1 µM (active). For `NC(=O)C1(N2CCCCC2)CCN(CCCN2c3ccccc3CCc3ccccc32)CC1`, the Potency was 8.91 µM (active). In the case of `CC(OC(=O)NCC1(CC(=O)O)CCCCC1)OC(=O)C(C)C` (configuration not stated), the Potency is reported as “inactive”. With `COc1ccc(CNCC(O)COc2ccc3[nH]c(=O)ccc3c2)cc1OC` (configuration not stated) the Potency was “inactive”. For `C/C(O)=C(\C#N)C(=O)Nc1ccc(C(F)(F)F)cc1`, the Potency was “inactive”. For `C[C@@H](c1nc(-c2ccc(C#N)cc2)cs1)[C@](O)(Cn1cncn1)c1cc(F)ccc1F`, the Potency was 10 µM (active). With `CCN(CC)C(=O)[C@]1(c2ccccc2)C[C@H]1CN` the Potency was “inactive”. For `OCCOc1ccc(/C(=C(/CCCl)c2ccccc2)c2ccccc2)cc1`, the Potency was “inactive”. In the case of `C[C@H]1O[C@@H](O[C@H]2[C@@H](O)C[C@H](O[C@H]3[C@@H](O)C[C@H](O[C@H]4CC[C@@]5(C)[C@H](CC[C@@H]6[C@@H]5C[C@@H](O)[C@]5(C)[C@@H](C7=CC(=O)OC7)CC[C@]65O)C4)O[C@@H]3C)O[C@@H]2C)C[C@H](O)[C@@H]1O`, the Potency is reported as “inactive”. In the case of `C=C1c2c(Cl)ccc(O)c2C(O)=C2C(=O)[C@@]3(O)C(O)=C(C(N)=O)C(=O)[C@@H](N(C)C)[C@@H]3[C@@H](O)[C@H]12`, the Potency is reported as 20 µM (active). With `CCCOc1ccc2nc(NC(=O)OC)sc2c1` the Potency was “inactive”. With `CC(C)C[C@H](NC(=O)CNC(=O)c1cc(Cl)ccc1Cl)B1OC(=O)C(CC(=O)O)(CC(=O)O)O1` the Potency was 1.26 µM (active). In the case of `O=C(O)[C@H]1OC(O)[C@H](O)[C@@H](O)[C@@H]1O` (some centres not stated), the Potency is reported as “inactive”. In the case of `C=CC(=O)N1CCCC(n2nc(-c3ccc(Oc4ccccc4)cc3)c3c(N)ncnc32)C1` (configuration not stated), the Potency is reported as “inactive”. In the case of `COc1cc2c(cc1O)CCN[C@]21CS[C@@H]2c3c(OC(C)=O)c(C)c4c(c3[C@H](COC1=O)N1[C@@H]2[C@H]2c3c(cc(C)c(OC)c3O)C[C@@H]([C@@H]1O)N2C)OCO4`, the activity change, negative = inhibition is reported as -71.9% [at 11.4 µM]. With `CC#CCC(C)[C@H](O)/C=C/[C@@H]1[C@H]2C/C(=C/CCCC(=O)O)C[C@H]2C[C@H]1O` (some centres not stated) the Potency was “inactive”. In the case of `CC[C@@]1(O)C(=O)OCc2c1cc1n(c2=O)Cc2cc3c([N+](=O)[O-])cccc3nc2-1`, the Potency is reported as “inactive”. For `CCCCCCCCCCCCOC(=O)CS(=O)(=O)O`, the Potency was “inactive”. In the case of `CC(=O)O[C@H]1C[C@@H]2CC[C@@H]3[C@H](CC[C@@]4(C)[C@H]3C[C@H](N3CC[N+](C)(C)CC3)[C@@H]4OC(C)=O)[C@@]2(C)C[C@@H]1N1CC[N+](C)(C)CC1`, the Potency is reported as “inactive”. With `CC(=O)OC1CC(OC2C(O)CC(OC3C(O)CC(OC4CCC5(C)C(CCC6C5CCC5(C)C(C7=CC(=O)OC7)CCC65O)C4)OC3C)OC2C)OC(C)C1O` (configuration not stated) the Potency was “inactive”. In the case of `CCCCCOc1ccc(-c2ccc(-c3ccc(C(=O)NC4CC(O)C(O)NC(=O)C5C(O)C(C)CN5C(=O)C(C(C)O)NC(=O)C(C(O)C(O)c5ccc(O)cc5)NC(=O)C5CC(O)CN5C(=O)C(C(C)O)NC4=O)cc3)cc2)cc1` (stereo not drawn) ({pTerphenylCO(4''-OnC5H11)}-[ξOrn(4,5-diOH)]T[Hyp][ξhTyr(βξ-OH,γξ-OH)]T[ξPro(3ξ-OH,4ξ-Me)]; lactam 1-C; configuration not given here), the Potency is reported as 11.2 µM (active). In the case of `CC(=O)OC1C[C@H](O[C@@H]2C(O)C[C@H](O[C@@H]3C(O)C[C@@H](OC4CC[C@]5(C)C(CCC6C5CC(O)[C@@]5(C)C(C7=CC(=O)OC7)CC[C@@]65O)C4)OC3C)OC2C)O[C@H](C)[C@H]1O[C@H]1OC(CO)C(O)C(O)C1O` (some centres not stated), the Potency is reported as “inactive”. For `COc1cc([C@@H]2c3cc4c(cc3C(O[C@@H]3O[C@@H]5CO[C@@H](c6cccs6)OC5[C@H](O)[C@H]3O)C3COC(=O)[C@@H]32)OCO4)cc(OC)c1O` (some centres not stated), the Potency was “inactive”.

Test: Primary qHTS for Vero E6 cytotoxicity: counterscreen for inhibitors of SARS-S pseudo-typed particle cell entry (AID 1479150)
Details: cell viability; series mostly up to 57.1 µM
In the case of `CNC(C)C(O)c1ccccc1` (configuration not stated), the Potency is reported as “inactive”. In the case of `C(=C\c1ccncc1)/c1ccccc1`, the Potency is reported as “inactive”. With `COc1cc(CNC(=O)CCCC/C=C/C(C)C)ccc1O` the Potency was “inactive”. With `CN(C)C/C=C/C(=O)Nc1cc2c(Nc3ccc(F)c(Cl)c3)ncnc2cc1OC1CCOC1` (configuration not stated) the Potency was 10 µM (active). With `NC(=O)C1(N2CCCCC2)CCN(CCCN2c3ccccc3CCc3ccccc32)CC1` the Potency was “inactive”. With `CC(OC(=O)NCC1(CC(=O)O)CCCCC1)OC(=O)C(C)C` (configuration not stated) the Potency was “inactive”. In the case of `COc1ccc(CNCC(O)COc2ccc3[nH]c(=O)ccc3c2)cc1OC` (configuration not stated), the Potency is reported as “inactive”. In the case of `CCN(CC)C(=O)[C@]1(c2ccccc2)C[C@H]1CN`, the Potency is reported as “inactive”. With `OCCOc1ccc(/C(=C(/CCCl)c2ccccc2)c2ccccc2)cc1` the Potency was “inactive”. For `C=C1c2c(Cl)ccc(O)c2C(O)=C2C(=O)[C@@]3(O)C(O)=C(C(N)=O)C(=O)[C@@H](N(C)C)[C@@H]3[C@@H](O)[C@H]12`, the Potency was “inactive”. For `O=C(O)[C@H]1OC(O)[C@H](O)[C@@H](O)[C@@H]1O` (some centres not stated), the Potency was “inactive”. With `CCc1cc2c(cc1CC)CC(NC[C@H](O)c1ccc(O)c3[nH]c(=O)ccc13)C2` the Potency was “inactive”. For `CCCCCCCCC=CCCCCCCCC(=O)NCCOC(=O)CC(C(=O)O)S(=O)(=O)O` (configuration not stated), the Potency was “inactive”. In the case of `COc1ccc2c(c1)OC(C)(C)C(c1ccccc1)C2c1ccc(OCCN2CCCC2)cc1` (configuration not stated), the Potency is reported as “inactive”. In the case of `C=CC(=O)N1CCCC(n2nc(-c3ccc(Oc4ccccc4)cc3)c3c(N)ncnc32)C1` (configuration not stated), the Potency is reported as “inactive”. In the case of `CC#CCC(C)[C@H](O)/C=C/[C@@H]1[C@H]2C/C(=C/CCCC(=O)O)C[C@H]2C[C@H]1O` (some centres not stated), the Potency is reported as “inactive”. In the case of `CC1(S(=O)(=O)O)CC(=O)c2ccccc2C1=O` (configuration not stated), the Potency is reported as “inactive”. In the case of `CO[C@H]1C[C@@H]2CC[C@@H](C)[C@@](O)(O2)C(=O)C(=O)N2CCCC[C@H]2C(=O)O[C@H]([C@@H](C)C[C@@H]2CC[C@@H](O)[C@H](OC)C2)CC(=O)[C@H](C)/C=C(\C)[C@@H](O)[C@@H](OC)C(=O)[C@H](C)C[C@H](C)/C=C/C=C/C=C/1C`, the Potency is reported as “inactive”. In the case of `CCCCCCCCCCCCOC(=O)CS(=O)(=O)O`, the Potency is reported as “inactive”. For `CC(=O)O[C@H]1C[C@@H]2CC[C@@H]3[C@H](CC[C@@]4(C)[C@H]3C[C@H](N3CC[N+](C)(C)CC3)[C@@H]4OC(C)=O)[C@@]2(C)C[C@@H]1N1CC[N+](C)(C)CC1`, the Potency was “inactive”. With `CCCCCOc1ccc(-c2ccc(-c3ccc(C(=O)NC4CC(O)C(O)NC(=O)C5C(O)C(C)CN5C(=O)C(C(C)O)NC(=O)C(C(O)C(O)c5ccc(O)cc5)NC(=O)C5CC(O)CN5C(=O)C(C(C)O)NC4=O)cc3)cc2)cc1` (stereo not drawn) ({pTerphenylCO(4''-OnC5H11)}-[ξOrn(4,5-diOH)]T[Hyp][ξhTyr(βξ-OH,γξ-OH)]T[ξPro(3ξ-OH,4ξ-Me)]; lactam 1-C; configuration not given here) the Potency was “inactive”.
